Experiment [1] is described as follows: qHTS assay to identify small molecule agonists of H2AX (AID 1224845; active = well fitted activation curve with a large enough effect in the signal ratio in the repeat runs, not every such curve was filed as active; the % refers to the signal ratio). Summed up: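 Wild-type CHO-K1 cells plated overnight, then exposed 3 hr at 37C to compounds at 15 concentrations (0.76% DMSO). Lysed, then HTRF anti-pH2AX(S139)-cryptate/anti-H2AX-d2 detection after 24 hr at room temperature; emissions 665 and 620 nm.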
The nature of experiment [2]: qHTS assay to identify small molecule agonists of H2AX - cell viability counter screen (AID 1224847; calls by dose curve; also: nearly all actives have a fitted effect of over 30% in size; also: potency is read from the fitted curve at half-maximal effect). In short, it runs like this: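 Cytotoxicity counter screen in wild-type CHO-K1 cells: a 3 hr compound treatment at 37C across 15 concentrations, followed by CellTiter-Glo luminescence to gauge viable cells.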
On the technique in general: Quantitative high-throughput screening tests each substance at several concentrations.

A short description of experiment [3]: qHTS assay to identify small molecule antagonists of the estrogen related receptor (ERR) signaling pathway from Tox21 library (AID 1224848). Also: nearly all actives have a fitted effect of over 50% in size. Also: potency is read from the fitted curve at half-maximal effect. Summed up: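 Cells: ERR line, 2,000/well; 6 h preincubation 37 C/5% CO2. Cpd in DMSO via pin tool; 18 h, 37 C. ONE-Glo, 30 min RT, luminescence.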
The nature of experiment [4]: qHTS assay to identify small molecule agonists of the estrogen related receptor (ERR) signaling pathway from Tox21 library (AID 1224849; calls by dose curve; also: nearly all actives have a fitted effect of over 15% in size). The note with it: ERR reporter cell line, ONE-Glo luciferase, 18 h; at 92.4 µM (top of the series). In short, it runs like this:
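ERR reporter cell line (NTP) seeded, rested 6 h at 37 C/5% CO2, then pinned with Tox21 compounds in DMSO. After 18 h at 37 C, ONE-Glo luciferase luminescence was read following 30 min at room temperature.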

Experiment [5] can be described thus: qHTS RealTime-Glo MT Cell Viability Assay in HepG2 cells - 24 hour (AID 1224867). Also: nearly all actives have a fitted effect of over 50% in size. In short, it runs like this: (§1)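 qHTS, HepG2, 600 cells/well, RealTime-Glo (NanoLuc + prosubstrate) added with cells; 5 h preincubation; DMSO compound addition; 37 C; luminescence at 0/8/16/24/32/40 h.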
A short description of experiment [6]: qHTS RealTime-Glo MT Cell Viability Assay in HEK293 cells - 32 hour (AID 1224868). Also: nearly all actives have a fitted effect of over 50% in size. Also: potency is read from the fitted curve at half-maximal effect. Summed up:
(§2)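 Assay medium contained NanoLuc luciferase plus cell-permeant prosubstrate, added with HEK293 cells at 600 cells/well. After 5 h at 37 C/5% CO2 compounds were added; plates stayed at 37 C for 40 h with serial luminescence reads.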

Experiment [7] can be described thus: qHTS RealTime-Glo MT Cell Viability Assay in HepG2 cells - 40 hour (AID 1224870). Also: nearly all actives have a fitted effect of over 50% in size. Summed up:
(§3)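 HepG2 cells mixed with RealTime-Glo MT reagents (NanoLuc plus cell-permeant prosubstrate) were seeded at 600 cells/well, incubated 5 h at 37 C/5% CO2, then pinned with compounds in DMSO; nonlytic luminescence tracked viability during 40 h treatment.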

A short description of experiment [8]: A CellTox Green Cytotoxicity Assay to monitor cytotoxicity in HEK293 cells - 40 hour (AID 1224871). Also: nearly all actives have a fitted effect of over 45% in size. Also: potency is read from the fitted curve at half-maximal effect. In short, it runs like this: (§4)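 HEK293 cells premixed with CellTox Green dye were seeded at 600 cells/well and left 5 h at 37 C/5% CO2 before pin transfer of 23 nL compound in DMSO. Fluorescence from dye bound to dead-cell DNA was read during 40 h treatment.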

Experiment [9] in a line: qHTS RealTime-Glo MT Cell Viability Assay in HEK293 cells - 16 hour (AID 1224872). Also: nearly all actives have a fitted effect of over 50% in size. Also: potency is read from the fitted curve at half-maximal effect. In short, it runs like this:
as §2

Experiment [10] can be described thus: qHTS RealTime-Glo MT Cell Viability Assay in HepG2 cells - 8 hour (AID 1224873). Also: nearly all actives have a fitted effect of over 55% in size. In short, it runs like this: as §3
Experiment [11] is described as follows: qHTS RealTime-Glo MT Cell Viability Assay in HEK293 cells - 40 hour (AID 1224874). Also: nearly all actives have a fitted effect of over 50% in size. Also: potency is read from the fitted curve at half-maximal effect. Particulars: RealTime-Glo luminescence; max response: stronger effect = lower value. In short, it runs like this: (§5)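 HEK293 cells mixed with RealTime-Glo reagents (NanoLuc plus cell-permeant prosubstrate) at 600 cells/well, preincubated 5 h at 37 C/5% CO2, then given 23 nL compound in DMSO. Nonlytic luminescence from viable cells was read at 0, 8, 16, 24, 32 and 40 h.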

Experiment [12] in a line: A CellTox Green Cytotoxicity Assay to monitor cytotoxicity in HepG2 cells - 16 hour (AID 1224876). Also: nearly all actives have a fitted effect of over 45% in size. Summed up:
(§6)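 HepG2 cells were seeded together with the CellTox Green dye at 600 cells/well, left 5 h at 37 C/5% CO2, then given compounds in DMSO. Fluorescence from dye bound to dead-cell DNA was read repeatedly over 40 h of treatment at 37 C.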

Experiment [13] in a line: qHTS RealTime-Glo MT Cell Viability Assay in HepG2 cells - 32 hour (AID 1224877). Also: nearly all actives have a fitted effect of over 55% in size. Summed up: as §1
The nature of experiment [14]: A CellTox Green Cytotoxicity Assay to monitor cytotoxicity in HepG2 cells - 24 hour (AID 1224878). Also: nearly all actives have a fitted effect of over 45% in size. Summed up:
as §6

Experiment [15] can be described thus: A CellTox Green Cytotoxicity Assay to monitor cytotoxicity in HepG2 cells - 40 hour (AID 1224879). Also: nearly all actives have a fitted effect of over 40% in size. Also: potency is read from the fitted curve at half-maximal effect. Summed up:
as §6

Experiment [16] is described as follows: qHTS RealTime-Glo MT Cell Viability Assay in HEK293 cells - 0 hour (AID 1224880). Also: top concentration of the series differs between compounds; nearly all actives have a fitted effect of over 45% in size. In short, it runs like this:
as §5

Experiment [17] can be described thus: qHTS assay to identify small molecule agonists of the hypoxia (HIF-1) signaling pathway - cell viability counter screen (AID 1224844; calls by dose curve; also: nearly all actives have a fitted effect of over 50% in size). In short, it runs like this:
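HRE-bla ME-180 cells in medium with 0.5% dialyzed FBS were preincubated 5 hrs at 37C, exposed to compounds for 17 hrs, then viability was read as CellTiter-Glo luminescence after 30 min at room temperature, in the reporter wells.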

Experiment [18] can be described thus: A CellTox Green Cytotoxicity Assay to monitor cytotoxicity in HEK293 cells - 24 hour (AID 1224875). Also: nearly all actives have a fitted effect of over 45% in size. Also: potency is read from the fitted curve at half-maximal effect. In short, it runs like this:
as §4

A short description of experiment [19]: A CellTox Green Cytotoxicity Assay to monitor cytotoxicity in HEK293 cells - 0 hour (AID 1224869). Also: nearly all actives have a fitted effect of over 50% in size. Summed up: as §4
Experiment [20] is described as follows: qHTS assay to identify small molecule agonists of the hypoxia (HIF-1) signaling pathway (AID 1224846; active = well fitted activation curve with a large enough effect in the signal ratio in the repeat runs, not every such curve was filed as active; the % refers to the signal ratio). In short, it runs like this: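 HRE-bla ME-180 cells (beta-lactamase reporter under hypoxia response element) were plated at 2,000 cells/well in medium with 0.5% dialyzed FBS, rested 5 hrs, then given compounds in DMSO for 17 hrs at 37C, 5% CO2. Reporter induction was read with CCF4-AM FRET substrate.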

Structures are written as SMILES. Several values for one entry are separate records, joined by “and”; a condition that tells them apart may be missing. Equal values may be shown once. Inconclusive results are not listed. Where a structure was tested more than once in an assay, its records may differ in their call. Activity calls are given as the source filed them. Unless noted, calls follow the shape of the dose curve; as a rule, active = well fitted curve in the direction sought with a large enough effect in the repeat runs; inconclusive = weak or mixed curves; inactive = no such curve, though single readings can be large; an effect the other way counts as inactive or inconclusive.
% is scaled to controls: 0 for no effect and ±100 for the full control effect.

For the compound `NNC(=S)NN`, the Potency entry in experiment [1], in experiment [2], in experiment [5], in [6], in experiment [7] and in experiment [8] was “inactive” each time. For the same compound, the Potency entry in experiment [9], in experiment [10], in experiment [12], in [13], in experiment [14] and in experiment [15] was “inactive” in each case. Also, the Potency entry in [16] is “inactive”. For the same compound, the Potency in experiment [3] is 62.8 µM (active). The activity change, positive = activation in experiment [4] is -65.9% (inactive) and -38.7% (inactive). Also, the max response in experiment [11] is 7.14% (inactive) and 10.3% (inactive).
Consider `Cc1cc(C)cc(C)c1`, for which the Potency entry in experiment [17], in experiment [1], in experiment [5], in [6], in experiment [7] and in experiment [8] was “inactive” in each case. Moreover, the Potency result in [9], in experiment [10], in experiment [12], in [13], in experiment [14] and in [15] was “inactive” in each case. Moreover, the Potency entry in experiment [16] was “inactive”. Besides, the max response in experiment [11] was 1.65% (inactive) and -3.48% (inactive).
`Brc1ccc(Oc2cc(Br)c(Br)cc2Br)c(Br)c1`: the Potency result in experiment [17], in experiment [1], in [3], in [5], in experiment [7] and in experiment [8] was “inactive” in each case. The Potency result in [10], in experiment [12], in experiment [13], in [14], in experiment [15] and in experiment [16] was “inactive” in each case. The activity change, positive = activation in experiment [4] was -14.5% (inactive). Besides, the Potency in experiment [6] and in experiment [11] was 43.6 µM (active) each time.
For the compound `CCCCCCCCCCCOC(=O)c1ccccc1C(=O)OCCCCCCCCCCC`, the Potency entry in experiment [17], in experiment [1], in experiment [5], in [6], in experiment [8] and in experiment [9] was “inactive” in each case. Further, the Potency entry in experiment [10], in experiment [18], in experiment [12], in [13], in experiment [14] and in experiment [15] was “inactive” each time. For the same compound, the Potency result in experiment [16] is “inactive”. In experiment [11], the max response was 1.36% (inactive) and 2.6% (inactive).
For `Nc1ccc(-c2ccc(N)c(N)c2)cc1N`, the Potency entry in [17], in experiment [2], in experiment [5], in experiment [6], in experiment [19] and in [7] was “inactive” each time. For the same compound, the Potency entry in [8], in experiment [9], in [10], in experiment [18], in [12] and in experiment [13] was “inactive” each time. For the same compound, the Potency result in experiment [14], in experiment [15] and in experiment [16] was “inactive” in each case. In addition, the max response in [11] was 10% (inactive).
With `O=C(CCl)c1ccccc1`, the Potency entry in [17], in [1], in [5], in experiment [19], in experiment [7] and in experiment [10] was “inactive” in each case. Besides, the Potency entry in [18], in experiment [12], in experiment [13], in experiment [15] and in [16] was “inactive” each time. Also, the Potency entry was “inactive and 49 µM (active)” in experiment [6]; “inactive and 54.9 µM (active)” in experiment [8]; “inactive and 49 µM (active)” in experiment [9]; 43.6 µM (active) in experiment [11]. Further, in experiment [11], the max response is -7.31% (inactive).
Turning to `Oc1ccc(-c2ccccc2)cc1`, the Potency entry in [17], in experiment [1], in [3], in [5], in experiment [19] and in [7] was “inactive” in each case. In addition, the Potency result in [10], in experiment [18], in [12], in [13] and in [16] was “inactive” in each case. Moreover, in experiment [4], the activity change, positive = activation is 1.81% (inactive). Besides, the Potency was 19.2 µM (active) in experiment [8]; “inactive and 49 µM (active)” in [15].
Turning to `Nn1cnnc1`, the Potency entry in experiment [17], in experiment [1], in [5], in experiment [6], in experiment [19] and in [7] was “inactive” each time. The Potency result in [8], in [9], in experiment [10], in experiment [12], in experiment [13] and in experiment [14] was “inactive” throughout. The Potency entry in [15] and in experiment [16] was “inactive” in each case. Also, the max response in experiment [11] was -2.23% (inactive) and 1.89% (inactive).
On to `CCCCCCCCC(=O)NCc1ccc(O)c(OC)c1`, for which the Potency result in experiment [17], in [1], in experiment [5], in [6], in [8] and in [9] was “inactive” in each case. The Potency result in experiment [10], in experiment [18], in experiment [12], in [13], in experiment [14] and in experiment [15] was “inactive” each time. For the same compound, in experiment [16], the Potency result is “inactive”. For the same compound, the max response in [11] is 8.1% (inactive) and -1.04% (inactive).
Regarding `CCN(N=O)C(N)=O`, the Potency entry in [17], in [1], in [5], in experiment [6], in experiment [7] and in experiment [8] was “inactive” in each case. Further, the Potency entry in experiment [9], in experiment [10], in experiment [18], in experiment [12], in [13] and in experiment [15] was “inactive” each time. Further, in [16], the Potency result is “inactive”. The max response in experiment [11] was 4.37% (inactive) and -1.44% (inactive).
`O=[N+]([O-])c1ccc(O)c([N+](=O)[O-])c1`: the Potency entry in experiment [17], in [1], in experiment [5], in [6], in experiment [19] and in [8] was “inactive” each time. The Potency entry in experiment [9], in experiment [10], in experiment [12], in experiment [13], in [14] and in experiment [15] was “inactive” in each case. Also, the Potency entry in experiment [16] was “inactive”. Moreover, in experiment [3], the Potency is 21.8 µM (active) and 21.7 µM (active). In experiment [4], the activity change, positive = activation was -36.7% (inactive) and -43.4% (inactive). Besides, the max response in [11] was -16% (inactive).
Consider `CC(C)(OOC(C)(C)c1ccccc1)c1ccccc1`, for which the Potency entry in [17], in experiment [3], in experiment [5], in [6], in [19] and in [7] was “inactive” throughout. Moreover, the Potency entry in [9], in experiment [10], in experiment [12], in experiment [13], in [15] and in experiment [16] was “inactive” in each case. Further, the compound was classed as inactive in experiment [20]. The Potency was 99.3 µM (active) in [2]; 24.2 µM (active) and 49 µM (active) in experiment [8]; 48.3 µM (active) and 49 µM (active) in experiment [18]. Also, the activity change, positive = activation in [4] is 7.35% (inactive) and 4.9% (inactive). The max response in experiment [11] is -13.8% (inactive) and -15.4% (inactive).
Regarding `c1cc(OCC2CO2)ccc1Cc1ccc(OCC2CO2)cc1` (stereo not given), the Potency result in experiment [1], in [5], in [6], in experiment [8], in experiment [9] and in experiment [10] was “inactive” in each case. The Potency entry in experiment [18], in experiment [12], in experiment [13], in [14], in experiment [15] and in experiment [16] was “inactive” each time. Moreover, the max response in experiment [11] is -28.4% (inactive).

(Values after PubChem BioAssay (Tox21).)
